In PubChem BioAssay AID588676 (Johns Hopkins Ion Channel Center, 2011) one finds B-score data, which are given here for 68 compounds.

The whole screen tested about 310,000 compounds, of which about 3,900 (1.3%) were called active.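 The calls were made as follows: active = calcium-response B-score plate-corrected more than 3 library SD below zero, starting fluorescence within 5 deviations, no agonist response on first addition; inactive = the rest.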 Many of the other results were omitted from the sample, so actives are more common in it than they were.

The target of the assay is Mas-related G-protein coupled receptor member X1 (Homo sapiens) (UniProt Q96LB2). In words: antagonists of human MrgX1 receptor, primary screen, HEK293 cells, Fluo-4 calcium flux (AID 588676).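 As to B-score: peak minus trough fluorescence over baseline after final BAM8-22 challenge near maximal dose.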 The note with it: Fluo-4, BAM8-22 antagonism, at 10 µM; stronger effect = lower value.
Mas-related G-protein coupled receptor member X1 (Homo sapiens), sequence (Q96LB2 whole entry, looked up): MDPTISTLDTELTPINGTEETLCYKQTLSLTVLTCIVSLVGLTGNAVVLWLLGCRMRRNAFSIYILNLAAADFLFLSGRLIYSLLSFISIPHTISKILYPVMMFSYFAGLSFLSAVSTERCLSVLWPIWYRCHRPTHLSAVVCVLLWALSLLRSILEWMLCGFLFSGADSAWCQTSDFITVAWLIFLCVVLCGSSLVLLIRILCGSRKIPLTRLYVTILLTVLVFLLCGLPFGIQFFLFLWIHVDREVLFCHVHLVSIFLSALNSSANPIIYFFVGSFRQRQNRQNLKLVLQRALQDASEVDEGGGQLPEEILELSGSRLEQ
On to `COc1c(Br)cc2c(C)c(C(=O)N3CCOCC3)oc2c1Br`, for which the B-score result is “inactive”.

On to `Cc1ccc(-n2cnc3ncnc(-c4ccccc4)c32)cc1`, for which the B-score result was “inactive”. Consider `CCOc1ccc(NC(=S)N2CCC(NC(=O)c3ccccc3)CC2)cc1`, for which the B-score entry is “inactive”. The same measure for `CCCCC(=O)Nc1ccc2c(c1)C(=O)NC2=O`: -4.77 (active); for `O=C(Cc1ccccc1)Nc1c(C(=O)N2CCCCCC2)cnn1-c1ccccc1`: “inactive”; for `COc1ccc(S(=O)(=O)N2CCCC2)c(C)c1C`: “inactive”. The same measure for `Cn1cccc1Cc1nnc(SCC(=O)NCc2ccc3c(c2)OCO3)n1CCc1ccccc1`: “inactive”. For the compound `CCCCN(C)CCC(=O)Nc1ccc(Cl)cc1`, the B-score entry is “inactive”.

As for `CCN(CC)CCNCC(=O)Nc1ccc(Oc2ccccc2)cc1`, the B-score result was “inactive”. To `O=C(N/N=C/c1ccccc1O)C1CCCC1` belongs -4.79 (active); to `O=[N+]([O-])c1ccc(N2CCN(S(=O)(=O)c3ccccc3)CC2)cc1N1CCc2ccccc2C1`, “inactive”; to `CCOc1ccc(C(CC(=O)O)n2cnnn2)cc1OC` (stereo not drawn), “inactive”. Turning to `Cc1ccc(C(c2nnnn2CS(=O)(=O)c2ccc(C)cc2)N2CCC(C)CC2)cc1` (stereo not drawn), the B-score result is “inactive”. To `COc1ccc(N2CCN(CCCNC(=O)C3CCN(S(=O)(=O)N4CCOCC4)CC3)CC2)cc1` belongs “inactive”.

For the compound `O=C(CN1CCN(c2ccc(Cl)cc2)CC1)N1CCCC1`, the B-score was -6.44 (active). Take `Cn1cccc1C(=O)NNC(=O)COc1ccc(Br)cc1`: the B-score was -5.34 (active). For the compound `Clc1ccc(-c2nc3ccccn3c2CN2CCSCC2)cc1`, the B-score is -5.66 (active).

As to `Nc1nc(-c2sc3nc4c(cc3c2N)CCCC4)nc(N2CCOCC2)n1`, the B-score result was “inactive”. On to `CN(C)c1ccc(C(CC(=O)O)C(=O)O)cc1` (stereo not drawn), for which the B-score entry was “inactive”.

On to `O=S(=O)(NC1CCCCC1N1CCCCC1)c1ccc(Cl)cc1` (stereo not drawn), for which the B-score entry is “inactive”. On to `Cc1cc2oc(=O)cc(CN3CCN(S(=O)(=O)c4cccs4)CC3)c2cc1C(C)C`, for which the B-score result was “inactive”. Take `Cc1c(Cl)cccc1NC(=O)NCCCN1CCCC1=O`: the B-score result is “inactive”. For `Cc1ccc(S(=O)(=O)N(C)c2nc3ccccc3n3c(C(C)C)nnc23)cc1`, the B-score result is “inactive”. Take `Cc1ccc(S(=O)(=O)CCC(=O)OCC(=O)N(C)C2CCS(=O)(=O)C2)cc1` (stereo not drawn): the B-score result was “inactive”. As to `CC(=O)c1c(C)[nH]c(C(=O)CN2C(=O)NC(C)(C)C2=O)c1C`, the B-score entry is “inactive”.

Take `CC(=O)C1=C(C)NC(=O)NC1c1ccc2c(c1)OCO2` (stereo not drawn): the B-score entry is “inactive”.

`O=C(CN1CCN(c2ccccn2)CC1)Nc1ccc(Br)cc1`: the B-score result is “inactive”. To `FC(F)(F)c1cc(-c2cccs2)nc(NCc2ccco2)n1` belongs -5.29 (active); to `CC1=NN(c2cccc(Cl)c2)C(=O)C12CC(C)=C(C)CS2` (stereo not drawn), “inactive”; to `COc1cccc(N(CC(=O)Nc2cccc(N(C)S(C)(=O)=O)c2)S(C)(=O)=O)c1`, “inactive”. Take `O=C(c1c(F)cccc1Cl)N1CCN(S(=O)(=O)c2ccc3c(c2)OCCCO3)CC1`: the B-score entry was “inactive”. For `CCc1cc2c(NC3CCCC3)ncnc2s1`, the B-score result is “inactive”.

For `CCc1ccc2c(c1)C1(NN=C(c3ccccc3)S1)C(=O)N2` (stereo not drawn), the B-score entry was “inactive”. As for `COc1ccc(C(C#N)Nc2ccccc2C)cc1` (stereo not drawn), the B-score result is “inactive”. For the compound `CN1CCCN(S(=O)(=O)c2ccc3c(c2)OCCO3)CC1`, the B-score result is “inactive”.

On to `O=C(CN1CCN(c2ccccn2)CC1)NCc1cccs1`, for which the B-score entry is “inactive”. Turning to `O=C(NC(Nc1nc2ccc([N+](=O)[O-])cc2s1)(C(F)(F)F)C(F)(F)F)c1ccccc1`, the B-score was -6.28 (active). Consider `COc1cc(C)c(S(=O)(=O)N2CCOCC2)c(C)c1C`, for which the B-score result is “inactive”. With `CCCCCCCCCCOC(=O)Cn1c(COc2cccc(OC)c2)[n+](C)c2ccccc21`, the B-score is -13.2 (active). To `O=C(N/N=C/c1ccco1)c1ccc(C(=O)N/N=C/c2ccco2)o1` belongs “inactive”; to `COc1ccc(CCNC(=O)C2CC3Cn4c(nc5cc(C)c(C)cc54)C3N2C)cc1` (stereo not drawn), “inactive”. Regarding `CCOc1ccc(C(=O)Nc2ccncc2)cc1`, the B-score entry is “inactive”.

For `Cc1cccc(NC(=O)c2nc(S(=O)(=O)Cc3ccccc3)ncc2Cl)c1`, the B-score entry was “inactive”. In the case of `CCc1ccc2nc3sc(C(=O)Nc4nnc(CC)s4)c(N)c3cc2c1`, the B-score is -7.06 (active).

As to `CC1=C/C(=N\OS(=O)(=O)c2ccccc2)C=CC1=O`, the B-score was -5.63 (active). In the case of `O=S(=O)(Nc1ccccc1Cl)c1cccc2nsnc12`, the B-score entry is “inactive”. With `CC(C)CNC(=O)COC(=O)/C=C/c1ccco1`, the B-score result was “inactive”. Consider `O=C(COc1ccccc1)Nc1ccc(C(=O)N2CCCC2)cc1`, for which the B-score result was “inactive”. In the case of `CCCN1C2CCCC1CC(NC(=O)NC13CC4CC(CC(C4)C1)C3)C2` (stereo not drawn), the B-score entry is “inactive”. Turning to `COCCn1c(C)cc(C(=O)COC(=O)/C=C/c2cccc(OC)c2)c1C`, the B-score result was “inactive”.

Regarding `COc1ccc(C(=O)Cc2cnn(-c3ccccc3)c2)c(O)c1`, the B-score entry is “inactive”. As for `COCCOC(=O)C1=C(C)NC(=O)NC1c1cc2c(cc1Br)OCO2` (stereo not drawn), the B-score entry is “inactive”. As to `CCn1c(SCC(=O)Nc2ccc(C)cc2)nc2nc3c(cc2c1=O)CCCC3`, the B-score entry was “inactive”.

For `Cc1ccc(OC(=O)CCC(=O)Nc2ccc(Br)cc2)cc1`, the B-score result is “inactive”.

As for `COC1=CCC2([N+](=O)[O-])CN(CC(=O)O)CC1([N+](=O)[O-])C2` (stereo not drawn), the B-score is -5.87 (active). With `Cn1nc(C(C)(C)C)c(NC(=O)c2sccc2Cl)c1C(C)(C)C`, the B-score entry was “inactive”. With `Cc1cc(=O)oc2cc(NC(=O)C(C)Oc3ccccc3)ccc12` (stereo not drawn), the B-score result is “inactive”. Regarding `CCOC(=O)C1=C(O)/C(=C/c2ccc(OCC(=O)Nc3ccc(C)cc3)cc2)N=C1C`, the B-score result is “inactive”.

Consider `COc1cc([N+](=O)[O-])ccc1NC(=S)N1CCN(c2ccccn2)CC1`, for which the B-score is -5.85 (active). As to `COc1ccc(N2CC(NS(=O)(=O)c3ccc4ccccc4c3)CC2=O)cc1` (stereo not drawn), the B-score entry was “inactive”. Consider `COc1ccc2c3c1O[C@H]1C[C@@H](O)C=C[C@@]31CCN(C)C2`, for which the B-score entry is “inactive”. The same measure for `N#Cc1ccc(OCc2nnc(-c3ccc([N+](=O)[O-])cc3)o2)cc1`: -5.3 (active); for `Cc1cccc(NC(=O)Cc2ccc(Br)cc2)n1`: “inactive”. For `O=C(NNC1=NCCC1)c1cccc(S(=O)(=O)N2CCCCC2)c1`, the B-score entry was “inactive”. For the compound `O=C(NCC(=O)N(Cc1cccs1)C(C(=O)NC1CCCCC1)c1ccco1)c1cccs1` (stereo not drawn), the B-score result is “inactive”. For the compound `O=C(Cc1ccccc1)Nc1cccc(C(=O)N/N=C/c2ccco2)c1`, the B-score is -18.1 (active). The same measure for `Cc1cc(-c2ccc(S(=O)(=O)N3CCN(c4cccc(C(F)(F)F)c4)CC3)s2)on1`: “inactive”; for `CCc1ccc(Nc2n[n+](-c3ccccc3)c(-c3cccc(Cl)c3Cl)s2)cc1`: “inactive”.
